Measured values taken from the supplement of paper PMC10498489.
Hit rate of the full screen: of about 2,300 compounds, about 330 (14%) showed activity.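 Rule for the calls: active = median modified Z-score above 1.96; inactive = 1.96 or below.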 A selection follows.

test system: HepG2 Srxn1-GFP reporter cells (+30 nM CDDO-Me); assay: Srxn1-GFP intensity median modified Z-score relative to plate median; higher = stronger NRF2 / oxidative stress reporter activation, active = hit call of the paper; conditions: 10 µM; exposure time: 24h
Method in brief: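 In 96-well plates holding 20,000 HepG2 Srxn1-GFP BAC reporter cells per well, compound at 10 μM and an NRF2 activator at 30 nM were added together for 24 h, with DMSO at ≤0.1%, across three replicate plates. After fixation in formaldehyde and Hoechst staining, confocal images were analysed cell by cell for cytoplasmic GFP, and images containing under 100 cells were excluded. Values are replicate medians of the per-plate modified Z-score of GFP intensity, scaled by 1.4826 × median absolute deviation.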

Srxn1-GFP intensity median modified Z-score, inactive:
O=C(O)c1ccccc1Nc1ccccc1 [euspeclibcmpd1737] -0.16, CC(=O)OCC(=O)C1CCC2C3CC=C4CC(=O)CC[C@]4(C)C3CC[C@]12C (some centres not stated) [euspeclibcmpd6] -0.444, NC(C(=O)NC1C(=O)N2C(C(=O)O)=C(Cl)CSC12)c1ccccc1 (configuration not stated) [euspeclibcmpd343] -0.608, CC(O)=NO [euspeclibcmpd970] -0.0555, CNC(=O)CN1CCC(NC(=O)NCc2ccc(C)n2C)CC1 0.3, O=C(O)c1ccccc1C(=O)Nc1ccc(S(=O)(=O)N=c2[nH]ccs2)cc1 [euspeclibcmpd427] 0.584, OC[C@H]1O[C@@H](Oc2ccc(Cl)cc2)[C@H](O)[C@@H](O)[C@H]1O 1.18, CC[C@@H](CO)NCCN[C@@H](CC)CO [euspeclibcmpd120] -0.816, OCCN=CCNc1ccc(NCCNCCO)c2c(O)c3c(O)ccc(O)c3c(O)c12 [euspeclibcmpd568] -1.55, CC1CC[C@@]23CC[C@]4(C)[C@@](CCC5[C@@]6(C)CCC(=O)C(C)(C)C6CC[C@]54C)(OC2=O)C3C1C (stereo partly drawn) [euspeclibcmpd1366] -0.221, CC(C)(/N=N/C(C)(C)C(=N)N)C(=N)N [euspeclibcmpd1744] -0.295, C[C@]12C=CC(=O)CC1=CCC1C2[C@@H](O)C[C@@]2(C)C1CC[C@]2(O)C(=O)COP(=O)(O)O (some centres not stated) [euspeclibcmpd2287] 0.582, COC1CC(OC2C(C)C(=O)OC(C)C(C)C(O)C(C)C(=O)C3(CO3)CC(C)C(OC3OC(C)CC(N(C)C)C3O)C2C)OC(C)C1O (configuration not stated) [euspeclibcmpd1849] -0.547, CNC(C)[C@@H]1CC[C@@H](N)[C@@H](OC2[C@@H](N)C[C@@H](N)[C@H](OC3OC[C@](C)(O)[C@H](NC)[C@H]3O)[C@H]2O)O1 (stereo partly drawn) [euspeclibcmpd820] -0.00227, CC(C)CCCC(C)C1CCC2C3CC[C@H]4C[C@H](O)CC[C@]4(C)C3CC[C@]12C (some centres not stated) [euspeclibcmpd2260] -0.325, OC[C@@H](O)[C@H](O)[C@@H](O)[C@H](O)CO [euspeclibcmpd2232] 0.317, C=C1CC2C3=CC(C)=C4CC(=O)CC[C@]4(C)C3CC[C@]2(C)[C@@]1(OC(C)=O)C(C)=O (some centres not stated) [euspeclibcmpd860] 1.04, COc1cc(C(=O)N2CCOCC2)cc(OC)c1OC [euspeclibcmpd666] 0.129, COc1cc2occ(-c3ccc(OC)c(OC)c3OC)c(=O)c2cc1OC [euspeclibcmpd2240] 0.129, c1ccc2[nH]c(-c3cscn3)nc2c1 [euspeclibcmpd291] -0.321, O=C(O)Cc1ccccc1Nc1c(Cl)cccc1Cl [euspeclibcmpd2396] 0.438, COc1cnc(=NS(=O)(=O)c2ccc(N)cc2)[nH]c1 [euspeclibcmpd408] -0.161, O=C(O)c1cc(-c2ccccc2)nc2cc(Br)ccc12 1.37, Oc1cccc2cc3cccc(O)c3c(O)c12 [euspeclibcmpd25] -0.419, CC1=C(/C=C/C(C)=C/C=C/C(C)=C/C=C/C=C(C)/C=C/C=C(C)/C=C/C2=C(C)CCCC2(C)C)C(C)(C)CCC1 [euspeclibcmpd256] 1.65, CC1(C(=O)O)CCC2(C)CCC3(C)C(=C2C1)CC(=O)C1C2(C)CCC(O)C(C)(C)C2CCC13C (stereo not drawn) [euspeclibcmpd1963] -0.0731, Cc1cc(=O)n(-c2ccccc2)[nH]1 [euspeclibcmpd1143] -0.434, Cc1c(C)c(O)c(C(=CCCCCC(=O)O)c2ccccc2)c(C)c1O [euspeclibcmpd470] -0.366, CC(C)(ON=C(C(=O)NC1C(=O)N2C(C(=O)O)=C(C[n+]3ccccc3)CSC12)c1csc(=N)[nH]1)C(=O)O (configuration not stated) [euspeclibcmpd603] -0.205, Cc1nc2n(c(=O)c1CCN1CCC(c3noc4cc(F)ccc34)CC1)CCCC2 [euspeclibcmpd909] 0.484, Cc1ccc(C)c(N2C(=O)c3ccc(C(=O)OCC(=O)N4CCc5ccccc54)cc3C2=O)c1 1.06, O=[N+]([O-])c1cccc2c[nH]nc12 [euspeclibcmpd1788] -0.00617, C[C@]12CC[C@@H](O)C[C@H]1CCc1ccccc12 [euspeclibcmpd1508] -0.327, CC(C)N1CCN(c2ccc(OC[C@H]3CO[C@](Cn4cncn4)(c4ccc(Cl)cc4Cl)O3)cc2)CC1 [euspeclibcmpd617] 1.6, CON=C(C(=O)NC1C(=O)N2C(C(=O)O)=C(CSC(=O)c3ccco3)CSC12)c1csc(=N)[nH]1 (stereo not drawn) [euspeclibcmpd692] -0.296

Srxn1-GFP intensity median modified Z-score, active:
S=C=Nc1ccc(N=C=S)cc1 [euspeclibcmpd1177] 20.6, CNCCCN1c2ccccc2Sc2ccccc21 2.13, NC(=O)N/N=C/c1ccc([N+](=O)[O-])o1 [euspeclibcmpd210] 10.3, c1ccc(-c2ccc(C(c3ccccc3)n3ccnc3)cc2)cc1 (configuration not stated) [euspeclibcmpd741] 3.36, O=C1OCCc2oc(O)cc21 [euspeclibcmpd1348] 33, COC1=CC(=O)C(=O)C=C1C=CCc1ccccc1 [euspeclibcmpd1419] 9.05, COc1ccccc1-c1cc(=O)c2c(OC)cccc2o1 [euspeclibcmpd2107] 2.2
